Most compounds without a hit are left out; they make up all but 9.2% or so of the library.
NPC1 promoter act: qHTS Assay for NPC1 Promoter Activators | Huh7 NPC1 promoter luciferase reporter, 24 h | Potency, µM (series often up to 9.22 µM), for the others: at the top dose activation, most hits filed as activators | hit rate 2.4% among 320,000 | AID 485313, 2010; further: % of control where 0% means no effect; nearly all actives have a fitted effect of over 60% in size
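NPC1 promoter–luciferase Huh7 cells; 24 h compound; luminescence.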
Rab9 prom act: qHTS Assay for Rab9 Promoter Activators. Huh7 Rab9 promoter-luciferase reporter, luminescence, 24 h. Potency, µM (highest dose often 9.22 µM), for the others: at the highest dose activation, negative = inhibition, actives largely listed as activators. AID 485297, 2010. hit rate 2.8% among 320,000; further: % of control where 0% means no effect; nearly all actives have a fitted effect of over 60% in size
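Measured in stably transfected Huh7 cells bearing a Rab9 promoter–luciferase construct: 24 h compound treatment at 37 °C, followed by luminescence detection.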
ELG1 repair inh: qHTS screen for small molecules that inhibit ELG1-dependent DNA repair in human embryonic kidney (HEK293T) cells expressing luciferase-tagged ELG1; Potency, µM (series often up to 46.1 µM), without a hit: at the highest dose activity change, negative = inhibition, hits mostly inhibitors; hit rate 2.3% among 330,000; HEK293T ELG1-luciferase reporter, luminescence, 16 h; DNA damage induced by 5-fluorouridine; further: on the % scale 0 is the no-effect control and ±100 the full control effect; nearly all actives have a fitted effect of over 55% in size
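5-Fluorouridine DNA damage + compound/DMSO, 2,000 cells/well, 16 h, 37 °C/5% CO2. ONE-Glo, 30 min RT, luminescence. Readout = decrease in reporter signal.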
SMN2 splice enh: qHTS Assay for Enhancers of SMN2 Splice Variant Expression; HEK293 SMN2-luciferase splicing reporter, luminescence, 30-36 h; Potency, µM (series often up to 46.1 µM), inactives show top-dose activity change, positive = activation, most hits filed as activators; hit rate 2.8% among 210,000; AID 1458, 2008; further: % of control where 0% means no effect; nearly all actives have a fitted effect of over 55% in size
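qHTS luciferase splicing reporter: luminescence rises when SMN2 exon 7 is included in transfected HEK293 cells. Compound exposure lasted 30-36 h at 37C, with 4.5 mM final sodium butyrate as control, followed by a ONE-Glo read.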
ELG1 genotoxic: qHTS screen for small molecules that induce genotoxicity in human embryonic kidney (HEK293T) cells expressing luciferase-tagged ELG1; HEK293T ELG1-luciferase reporter, luminescence, 16 h; Potency, µM (highest dose often 46 µM), for the others: at the top dose activity change, positive = activation, actives largely listed as activators; hit rate 1.3% among 330,000; AID 504466, 2011; further: % of control where 0% means no effect; nearly all actives have a fitted effect of over 60% in size
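DMSO vehicle served as control against compound-treated ELG1-luciferase HEK293T cells; exposure lasted 16 hr at 37 °C and 5% CO2, followed by ONE-Glo luminescence detection after 30 min.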
FLuc counter: qHTS profiling assay for firefly luciferase inhibitor/activator using purifed enzyme and Km concentrations of substrates (counterscreen for miR-21 project); Luciferin 4-monooxygenase (Photinus pyralis), P08659; purified FLuc, Km substrates, luminescence inhibition; Potency, µM (doses to about 57.5 µM), without a hit: top-dose activity change, negative = inhibition, most hits filed as inhibitors; hit rate 6.9% among 360,000; AID 588342, 2011;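 further: plate controls were vehicle for no effect and reference inhibitor for full effect; nearly all actives have a fitted effect of over 55% in size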
Target sequence (P08659 whole entry, looked up): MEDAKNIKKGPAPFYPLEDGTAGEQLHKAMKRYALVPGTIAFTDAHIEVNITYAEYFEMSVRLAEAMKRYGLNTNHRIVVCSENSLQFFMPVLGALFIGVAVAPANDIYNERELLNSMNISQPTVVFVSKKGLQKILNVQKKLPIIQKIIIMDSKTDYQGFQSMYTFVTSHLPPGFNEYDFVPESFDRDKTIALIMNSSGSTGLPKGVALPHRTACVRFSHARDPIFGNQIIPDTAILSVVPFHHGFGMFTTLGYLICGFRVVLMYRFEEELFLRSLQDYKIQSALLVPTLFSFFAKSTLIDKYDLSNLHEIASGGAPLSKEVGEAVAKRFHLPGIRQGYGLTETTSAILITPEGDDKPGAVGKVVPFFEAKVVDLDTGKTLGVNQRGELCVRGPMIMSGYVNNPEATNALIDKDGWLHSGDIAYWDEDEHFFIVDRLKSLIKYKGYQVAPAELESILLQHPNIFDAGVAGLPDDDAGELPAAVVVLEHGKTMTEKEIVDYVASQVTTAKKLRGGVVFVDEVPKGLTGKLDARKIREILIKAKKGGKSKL
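Purified P. pyralis luciferase, 10 nM final, with Km-level 10 uM D-luciferin and 10 uM ATP in 50 mM Tris acetate pH 7.5, 10 mM Mg acetate, 0.01% Tween-20, 0.05% BSA; 6-point qHTS titration about 60 µM downward; luminescence read.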
* marks the source's active call; other numbers are inactive results; ? = inconclusive; nt = not tested or not shown; [ ] = remark or other dose. The call rests on the fitted dose curve; in most records, active means well fitted curve in the direction sought with a large enough effect; inconclusive means small, poorly fitted or top-dose-only effect, or another doubt; inactive means no such curve, though single readings can be large; an effect the other way counts as inactive or inconclusive. Potency means the concentration at half of the fitted maximal effect.

SMILES	NPC1 promoter act	Rab9 prom act	ELG1 repair inh	SMN2 splice enh	ELG1 genotoxic	FLuc counter
COc1cc(/C=N/NC(=O)CC2(C)OCCO2)cc(Br)c1O	-3.6%	-1.5%	8.9%	-1.4%	0.9%	-1.8%
CC(C)CC(NC(=O)OCC1c2ccccc2-c2ccccc21)C(=O)O (stereo not drawn)	nt	nt	nt	12.6µM*	nt	nt
CCc1ccc(NC(=O)N(Cc2cn(CC)c3ccccc23)C2CCCCC2)cc1	nt	nt	nt	12.6µM*	nt	?
Oc1ccc(/C=N/Nc2ccc(Cl)nn2)cc1O	-1.4%	-0.1%	?	nt	?	?
O=C(c1ccccc1)c1nnc(-c2ccncc2)o1	-2.8%	2.0%	8.6%	5.1%	0.9%	9.53µM*
COc1ccc2cc(CCNC(=O)c3cc4ccccc4o3)c(=O)[nH]c2c1	1.6%	-0.6%	-8.5%	nt	-4.7%	6.0%
CCCCOc1ccc(N=Nc2ccc(N)nc2N)cn1	3.16µM*	2.51µM*	?	nt	?	13.5µM*
O=C1NN(c2ccccc2)C(=O)/C1=C\c1coc2ccc(O)cc2c1=O	-6.2%	-2.7%	11.1%	nt	1.6%	?
COCCn1c(/C=C/c2ccccc2)nc2ccccc21	2.24µM*	2µM*	?	11.2µM*	?	1.69µM*
COC(=O)C1=C(C)NC(=O)NC1c1cn(-c2ccccc2)nc1-c1ccc(OC)c(Br)c1 (stereo not drawn)	nt	nt	nt	-4.3%	nt	-10.0%
Cc1cc(NC(=O)c2ccco2)ccc1NC(=O)Cc1cccs1	14.1%	11.5%	?	17.9%	12.7%	15.1µM*
COc1cc(-c2nnc(-c3cccs3)o2)cc(OC)c1OC	5.1%	5.6%	?	?	5.7%	-1.5%
CCOC(=O)c1c(C)oc2nc(C)nc(NCCCN3CCN(c4cccc(C)c4)C(C)C3)c12 (stereo not drawn)	nt	nt	nt	nt	nt	-8.7%
CN(C)/C=C/c1oc2ccc(O)cc2c1[N+](=O)[O-]	25.6%	3.16µM*	?	19.8%	?	?
Fc1cccc(C2NN=C(c3ccccc3)S2)c1 (stereo not drawn)	2.24µM*	2.82µM*	?	11.2µM*	2.31µM*	1.07µM*
CCCN1C(=O)C2(c3ccccc31)c1c(oc3ccc(C)cc3c1=O)C(=O)N2CCOC (stereo not drawn)	nt	nt	nt	12.2%	nt	4.2%
Cc1ccc(/C=N/NC(=O)CSc2nnc(-c3ccc(Cl)cc3)n2-c2ccccc2)o1	-1.8%	-2.6%	?	nt	-7.7%	4.9%
CC(NC(=O)COC(=O)C12CC3CC(CC(Br)(C3)C1)C2)c1ccccc1 (stereo not drawn)	nt	nt	4.8%	nt	-4.8%	nt
COc1ccc(-c2nc(C3CCCCC3)no2)cc1OC	?	2µM*	?	22.7%	?	15.1µM*
CC(C)(C)C(=O)NN=C1CCC(c2ccccc2)CC1 (stereo not drawn)	-4.5%	11.8%	20.9%	nt	1.3%	1.9%
COc1ccc(N2CC3=C(C2=O)C(c2ccc(O)c(OC)c2)NC(=O)N3C)cc1 (stereo not drawn)	nt	nt	nt	-6.5%	nt	5.0%
CCCNC(=O)c1cnc2sc(N3CCCCCC3)nn2c1=O	nt	nt	nt	nt	nt	4.7%
Cc1ccc(SCC(=O)Nc2ccc(N3CCOCC3)cc2)cc1C	5.4%	-0.8%	-1.7%	nt	-3.2%	-8.3%
COc1cc(/C=N/Nc2nc(Nc3ccccc3)nc(-n3nc(C)cc3C)n2)cc(OC)c1OC	13.8%	2.8%	1.84µM*	-7.4%[1.84 µM]	-15.6%	2.69µM*
Nc1ccc(C(=O)N/N=C/c2c[nH]c3ccccc23)cc1	5.7%	3.3%	18.7%	nt	6.2%	13.5µM*
CC(C)(C)c1ccc(C(=O)c2cn[nH]c2-c2ccccc2O)cc1	?	?	?	nt	12.4%	10.7µM*
CC1C/C(=C\c2cccnc2)C(=O)/C(=C/c2cccnc2)C1 (stereo not drawn)	-33.5%	-48.4%	2.06µM*	1.8%[1.84 µM]	-15.3%	-5.5%

Compound activity (PubChem BioAssay)
